Assay results: PubChem BioAssay (EPA / NIEHS)
Values joined by “and” are separate entries in the source; they are usually repeats but may differ in a detail not shown here. Identical values can stand only once. Some structures have more than one record in an assay (separate samples or runs), and their calls can disagree. Active and inactive are the calls of the source. How the source made its calls: active means hit-call score of the fitted dose curve at least 0.9, where 1 is the maximum; inactive means score below 0.9.

The compounds below were run on CD40, CD40 (gene 958) (assay: BSK_IMphg_CD40: BioMAP Diversity Plus: IMphg Assay for CD40 Biomarker Activity (AID 2284288)). Conditions: primary human endothelial cells with macrophages.
Method: BSK_IMphg is a cell-based, multiplexed-readout assay that uses venular endothelial cells and macrophages, a human vascular primary cell, with measurements taken at 24 hours after chemical dosing in a microplate: 96-well plate.BSK_IMphg_CD40 is an assay component measured in the BSK_IMphg assay. It measures CD40 antibody related to regulation of gene expression using ELISA technology.Data from the assay component BSK_IMphg_CD40 was analyzed at the endpoint, BSK_IMphg_CD40, in the positive analysis fitting direction relative to DMSO as the negative control and baseline of activity. Using a type of binding reporter, gain or loss-of-signal activity can be used to understand protein changes. To generalize the intended target to other relatable targets, this assay endpoint is annotated to the 'cytokine' intended target family, where the subfamily is 'inflammatory factor'.
The levels of cell surface (or secreted, indicated by the prefix "s") biomarker endpoints were measured by ELISA. Overt cytotoxicity to cells in confluent adherent cultures (all systems other than the BT system) was assessed by measuring total protein levels using sulforhodamine B (SRB) staining in parallel cultures at the time of biomarker measurements, indicated as SRB endpoints. For proliferation assays for adherent cell types, individual cell types are cultured at sub-confluence and relative cell numbers quantified by SRB staining at time points optimized for each system (48 h: 3C and CASM3C systems; 72 h: BT and HDF3CGF systems; 96 h: SAg system). SRB was performed by staining cells with 0.1% SRB after fixation with 10% TCA and reading wells at 560 nm.Viability and proliferation of PBMC (T cells) was quantified by Alamar Blue reduction for the SAg and BT systems. For PBMC viability (referred to as PBMC Cytotoxicity within the assay endpoint names), cells were plated (75,000/well in a 96-well plate) and then chemical samples added for 1 h before addition of activators, SEB and TSST-1 (20 ng/mL final concentration each). Cells were incubated for 90 h. Then, Alamar Blue (20 uL/well) (Invitrogen, Cat DAL1100) was added for 6 h, and the plates were read with a fluorescence microplate reader at 546/580 nm (excitation/emission). For PBMC proliferation, cells were plated and activated as above but incubated for only 16 h prior to addition of Alamar Blue. Plates were read after 6 h.

SMILES | outcome | AC50
O=C(O)C(F)(F)C(F)(F)C(=O)O | inactive | –
OCC(F)(F)OC(F)(F)C(F)(F)OC(F)(F)C(F)(F)OC(F)(F)CO | inactive | 30 µM (active)
O=C(O)C(F)(F)OC(F)(F)C(F)(F)OC(F)(F)C(=O)O | inactive | –
CC(O)C(F)(F)C(F)(F)F (stereo unspecified) | inactive | 2.17 µM (active)
O=S(=O)(F)C(F)(F)C(F)(F)C(F)(F)C(F)(F)C(F)(F)C(F)(F)C(F)(F)C(F)(F)F | inactive | –
O=C(O)C(F)(OC(F)(F)C(F)(F)C(F)(F)F)C(F)(F)F (stereo unspecified) | inactive | –
NC(=O)C(F)(F)C(F)(F)F | inactive | –
FC(F)(F)C(F)(C(F)(F)F)C(F)(F)C(F)(F)CC1CO1 (stereo unspecified) | inactive | –
COC(=O)C(F)(F)C(F)(F)OC(F)(C(F)(F)F)C(F)(F)OC(F)=C(F)F (stereo unspecified) | inactive | –
OCC(F)(F)OC(F)(F)C(F)(F)OC(F)(F)CO | inactive | –
OCC(F)(F)OC(F)(F)C(F)(F)OC(F)(F)C(F)(F)OC(F)(F)F | – | 7.58 µM (active) and 49.2 µM (active)
O=C(O)C(F)(F)OC(F)(F)C(F)(F)OC(F)(F)F | inactive | –
C=CC(=O)OCC(F)(F)C(F)F | – | 21.6 µM (active) and 23.6 µM (active)
O=C(O)C=CC(F)(C(F)(F)F)C(F)(F)F | inactive | –
